# The panel holds about 83,000 compounds, 20% with a hit somewhere; the sample as a whole holds those more often.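 Compound tested at a single concentration for 48 hours in 96-well plates; a percent growth value below 10 was scored as active.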 Values without a mark were called inactive. Activity calls are given as the source filed them.
# How the values were obtained:
# Assay in all cases: NCI-60 one-dose screen, 48 h (100 = growth as untreated, 0 = no growth, -100 = all killed)
# Settings in all cases: 10 µM unless noted
# NCI-H23 lung = tested on: NCI-H23 lung
# NCI-H322M lung = tested on: NCI-H322M lung
# HOP-62 NSCLC = tested on: HOP-62 NSCLC
# NCI-H460 lung = tested on: NCI-H460 lung
# HOP-92 NSCLC = tested on: HOP-92 NSCLC
# NCI-H522 lung = tested on: NCI-H522 lung
# A549/ATCC NSCLC = tested on: A549/ATCC NSCLC
# 786-0 renal = tested on: 786-0 renal
# COLO 205 colon = tested on: COLO 205 colon
# DU-145 prostate = tested on: DU-145 prostate
# K-562 leukemia = tested on: K-562 leukemia
# MALME-3M melanoma = tested on: MALME-3M melanoma
# MDA-MB-231 breast = tested on: MDA-MB-231 breast
# RXF 393 renal = tested on: RXF 393 renal
# SF-268 CNS = tested on: SF-268 CNS
# SF-295 CNS = tested on: SF-295 CNS
# SF-539 CNS = tested on: SF-539 CNS
# UACC-257 melanoma = tested on: UACC-257 melanoma
# M14 melanoma = tested on: M14 melanoma
# HCT-15 colon = tested on: HCT-15 colon
SMILES,growth (NCI-H23 lung),growth (NCI-H322M lung),growth (HOP-62 NSCLC),growth (NCI-H460 lung),growth (HOP-92 NSCLC),growth (NCI-H522 lung),growth (A549/ATCC NSCLC),growth (786-0 renal),growth (COLO 205 colon),growth (DU-145 prostate),growth (K-562 leukemia),growth (MALME-3M melanoma),growth (MDA-MB-231 breast),growth (RXF 393 renal),growth (SF-268 CNS),growth (SF-295 CNS),growth (SF-539 CNS),growth (UACC-257 melanoma),growth (M14 melanoma),growth (HCT-15 colon)
O=C1c2ccccc2C(=O)c2c1ccc1[nH]c(CCl)nc21,15%,62.5%,25.3%,1.46% (active),32%,-31.5% (active),43.8%,28.9%,29.1%,17.1%,2.91% (active),11.5%,37.4%,34.7%,24.9%,65.2%,37.9%,28.8%,33.5%,-24.8% (active)
O=C(Nc1ccccc1O)c1ccc(-c2ccc(Cl)cc2Cl)o1,85%,101%,93.7%,98.2%,80.4%,91.4%,102%,88.2%,90.7%,91%,47.1%,71.4%,80.4%,79.7%,77.1%,68.4%,115%,106%,90%,95.9%
COc1ccc(/C=C/C(=O)c2c(C)nc3ccccc3c2/C=C/c2ccccc2)c(OC)c1,73.4%,89.3%,108%,80.3%,66.8%,70.5%,78.5%,94.1%,94.7%,90.4%,69.6%,106%,68.9%,89.6%,80.7%,90.9%,100%,104%,97.3%,72.2%
Cn1c(=O)n(C)c2cc(CNCCNc3ccnc4cc(Cl)ccc34)ccc21,95.3%,95.4%,78.1%,2.02% (active),55.9%,94.9%,70.3%,1.49% (active),55.1%,74.8%,5.18% (active),43.6%,62.5%,52.1%,97.9%,-69.4% (active),58.9%,-61.8% (active),-52.8% (active),9.62% (active)
CCC1=C[C@]2(C3CC(=O)N(c4ccccc4)C3=O)CC(C(C)(C)C)C[C@@H]2[C@@H]2C(=O)N(c3ccccc3)C(=O)[C@H]12 (stereo not given in full),95.2%,69.3%,82.1%,93.3%,84.5%,57.3%,68.7%,83.8%,93.3%,92%,83.7%,91.5%,81.4%,87.3%,78.5%,93.6%,95.3%,57.1%,83.7%,87.7%
CCOC(=O)C1(C(=O)OCC)N=C(c2ccccc2)C=C1c1ccccc1,86.4%,103%,105%,104%,66.5%,64.4%,86.7%,96%,99.9%,106%,65.2%,86.4%,96.3%,74.9%,92.6%,84.9%,94%,92.1%,90.5%,96.5%
Clc1ccc(Nc2nnc(-c3ccc4c(c3)OCO4)o2)cc1,101%,98.9%,114%,103%,99.8%,80.9%,97.8%,97.9%,107%,98.9%,62.4%,99%,108%,130%,107%,115%,104%,100%,102%,95.8%
O=C(Nc1ccc(F)cc1F)c1cc(Cl)ccc1O,5.18% (active),5.61% (active),3.07% (active),7.22% (active),-20.5% (active),-28.2% (active),6.37% (active),2.83% (active),9.45% (active),18%,11%,-21.9% (active),10.3%,4.05% (active),15%,-8.97% (active),12.3%,-11% (active),18.8%,13.9%
CCOC(=O)c1cc2c(n1Cc1ccccc1)-c1oncc1CCC2,88.3%,107%,77.9%,97.3%,86.3%,61.4%,59.2%,102%,69%,114%,24.1%,39.2%,74.4%,84.6%,88.7%,98.2%,83.3%,82.5%,68%,45.7%
Cc1cc2c(c(C)c1Cl)C(=O)/C(=C/c1cccc([N+](=O)[O-])c1)O2,90.3%,98.7%,107%,101%,114%,80.6%,89.6%,101%,123%,104%,99.9%,97.1%,92.7%,107%,100%,95.1%,95%,88.2%,98.9%,99.7%
COc1cccc2c1C=C1CCCCC3=Cc4c(OC)cccc4OC13O2,55.9%,61.2%,56.8%,25.4%,46.8%,32.7%,45.8%,41.7%,30.6%,63.5%,17.4%,36.5%,56.7%,32.8%,50.8%,27.2%,39.4%,62.1%,27.3%,28.3%
CC[C@@H](C)[C@H](NC(=O)Cn1cc(CNC(=O)[C@@H](NC(=O)OCc2ccccc2)C(C)C)nn1)C(=O)O,101%,108%,114%,110%,102%,101%,101%,106%,124%,114%,104%,105%,99.4%,104%,114%,94.1%,105%,101%,107%,111%
O=c1oc2ccc(F)cc2c(=O)n1-c1ccc(I)cc1F,2.97% (active),8.02% (active),-3.36% (active),3.08% (active),-17.6% (active),-15.8% (active),5.88% (active),0.0953% (active),53.9%,14.8%,7.88% (active),-22.1% (active),-25.4% (active),-1.5% (active),12.2%,-40% (active),3.66% (active),-14.8% (active),3.58% (active),5.2% (active)
O=C1/C(=C/c2ccc(O)cc2)COc2ccc(O)c(O)c21,35.9%,79%,51.5%,8.73% (active),52.7%,-47.7% (active),34.5%,25.4%,91.8%,17%,4.59% (active),-6.72% (active),20.2%,9.98% (active),24.5%,95.6%,-13.7% (active),63.2%,64.7%,-29.3% (active)
Oc1c(CN2CCN(c3ccccc3F)CC2)cc(Br)c2cccnc12,44.6%,16.7%,-75% (active),-73.1% (active),-5.84% (active),-65% (active),-65% (active),-83.5% (active),-8.74% (active),-32% (active),1.01% (active),-58.2% (active),-33.5% (active),-57.5% (active),0.474% (active),-72.5% (active),-90.5% (active),11.3%,-3.56% (active),-4.53% (active)

# — PubChem BioAssay (NCI)
